From PubChem BioAssay (NCATS) come the findings set out here.

Results filed as inconclusive are left out. Calls of active or inactive are those of the source. Unless noted, the call rests on the fitted dose curve; in most records, active means well fitted curve in the direction sought with a large enough effect; inconclusive means small, poorly fitted or top-dose-only effect, or another doubt; inactive means no such curve, though single readings can be large; an effect the other way counts as inactive or inconclusive.

The nature of assay [1]: qHTS profiling of the MIPE4 collection as inhibitors of Plasmodium falciparum (DD2) proliferation (AID 743345; call rule not given here). The note with it: P. falciparum Dd2 in erythrocytes, SYBR Green DNA, 72 h; at 28.5 µM (top of the series) unless noted. In short, it runs like this:
(§1)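 Erythrocytes infected with P. falciparum (0.3% parasitemia, 2.5% hematocrit) incubated with compounds 72 h at 37 C, 5% CO2. Lysis with saponin/Triton buffer containing SYBR Green I, overnight at room temperature in the dark; DNA fluorescence (485/535 nm) normalised to 0.29 uM artemisinin and DMSO.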

Assay [2] can be described thus: qHTS profiling of the MIPE4 collection as inhibitors of Plasmodium falciparum (DD2) proliferation (Rep 2) (AID 743346; call rule not given here). The following applies: P. falciparum Dd2 in erythrocytes, SYBR Green DNA, 72 h; at 28.5 µM (top of the series) unless noted. In short, it runs like this:
as §1
For orientation: Quantitative high-throughput screening tests each substance at several concentrations.

A short description of assay [3]: qHTS profiling of the MIPE4 collection as inhibitors of Plasmodium falciparum (HB3) proliferation (AID 743347; call rule not given here;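 further: plate controls were DMSO vehicle wells for no effect and artemisinin wells for full effect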). The note with it: P. falciparum HB3 in erythrocytes, SYBR Green DNA, 72 h; at 28.5 µM (top of the series) unless noted. In short, it runs like this:
as §1

Assay [4] is described as follows: High-throughput drug toxicity screening in the BPDCN cell line Gen2.2 (AID 1224824; call rule not given here;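 further: cells exposed to compounds for 48 h before reading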). The note with it: Gen2.2 BPDCN cells; at 45.8 µM (top of the series) unless noted. In short, it runs like this: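 CellTiter-Glo luminescence after 48 h compound exposure of Gen2.2 cells; percent activity set with DMSO as 100% and bortezomib (9.2 uM final) as 0%. Cells seeded at 500 per well, RPMI + 10% FBS, 37 °C.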

Assay [5] can be described thus: High-throughput drug toxicity screening in the BPDCN cell line Cal-1 (AID 1224825; call rule not given here). The note with it: Cal-1 BPDCN cell viability, qHTS; at 45.8 µM (top of the series) unless noted. In outline:
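Cal-1 cells, 500 per well in phenol-red-free RPMI with 10% FBS, exposed to compounds for 48 hours at 37C, 5% CO2. Viability read by CellTiter-Glo luminescence; percent activity normalized to DMSO (100%) and 9.2 uM bortezomib final (0%).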

Assay [6] in a line: qHTS assay for measurement of the activity of small molecule inhibitors on Zika virus induced Caspase-3 activity in human iPSC derived neural progenitor cells (hNPCs) (AID 1224857). Further: % of control where 0% means no effect; nearly all actives have a fitted effect of over 65% in size. In outline:
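Human iPSC-derived neural progenitor cells pretreated 1 hr with compounds, then infected with Zika virus (2 FFU/cell) for 6 hours at 37 C. Caspase-3/7 measured by Caspase-Glo luminescence; % inhibition calculated from induction scaled to uninfected (0%) and infected (100%) wells.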

Assay [7] is described as follows: qHTS assay for measurement of the activity of small molecule inhibitors on Zika virus induced Caspase-3 activity in human astrocytoma cells (AID 1224859).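 Further: plate controls were ZIKV-infected untreated cells for no effect and uninfected cells for full effect.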 In short, it runs like this: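 SNB-19 astrocytoma cells, 250/well, pretreated 1 h with compounds, then Zika virus at 2 FFU/cell for 6 h at 37 C; Caspase-Glo 3/7 luminescence after 30 min; percent inhibition normalised to uninfected and infected controls.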

Assay [8] in a line: qHTS Screen of the MIPE 4.0 Collection Against Ewings Sarcoma (RDES) (AID 1259252). Further: nearly all actives have a fitted effect of over 35% in size. Further: potency means the concentration at half of the fitted maximal effect. In short, it runs like this: (§2)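 Dose series incubated 48 h with cells in RPMI plus 5% FBS, glutamine and penicillin/streptomycin; cell viability then quantified via CellTiter-Glo.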
Assay [9] in a line: qHTS Screen of the MIPE 4.0 Collection Against Ewings Sarcoma (TC71) (AID 1259253). Further: nearly all actives have a fitted effect of over 40% in size. Further: potency means the concentration at half of the fitted maximal effect. In outline: as §2
Assay [10] in a line: qHTS Screen of the MIPE 4.0 Collection Against Ewings Sarcoma (EW8) (AID 1259255). Further: nearly all actives have a fitted effect of over 35% in size. Further: potency means the concentration at half of the fitted maximal effect.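 On viability: 100% = DMSO-treated cells and 0% = medium-only wells without cells.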 In short, it runs like this: as §2
Assay [11] is described as follows: qHTS Screen of the MIPE 4.0 Collection Against Ewings Sarcoma (TC32) (AID 1259256). Further: nearly all actives have a fitted effect of over 45% in size. Further: potency means the concentration at half of the fitted maximal effect. In outline:
as §2

Assay [12] in a line: qHTS assay to identify small molecule inhibitors of chordoma cells - UCH-2 (AID 1259356). Further: on the % scale 0 is the no-effect control and ±100 the full control effect.
A short description of assay [13]: qHTS assay to identify small molecule inhibitors of chordoma cells - UCH-1 (AID 1259355). Further: on the % scale 0 is the no-effect control and ±100 the full control effect; nearly all actives have a fitted effect of over 55% in size. In outline:
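Cells (800/well) were seeded and left overnight at 37 C, 5% CO2, then treated with drugs at 15 concentrations plus a combination mix of auranofin, camptothecin, doxorubicin, rubitecan and topotecan. Viability after 48hr was read by CellTiter-Glo luminescence.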

A short description of assay [14]: P-glycoprotein substrates identified in KB-3-1 adenocarcinoma cell line, qHTS therapeutic library screen (AID 1346986). Further: nearly all actives have a fitted effect of over 60% in size. The note with it: outcome: dose series up to 44.5 µM unless noted. In outline:
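Compounds were tested in dose-response against KB-3-1 and KB-8-5-11 cells at 37 degree C for 72 h, and viability was measured by luminescence. AC50 values came from curve fitting with class-based activity calls.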

Assay [15] is described as follows: Identifying Small Molecule Inhibitors of Pancreatic Cancer Stem Cells (SN12C, Adherent) (AID 1259358).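 Further: cell survival measured after 48 h of compound exposure.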 In short, it runs like this: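 Endpoint: ATP-based luminescence, 48 h drug exposure. Bortezomib at 9.2 uM final as full-kill control; DMSO vehicle as negative control; activity normalized between vehicle and cell-free wells.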

As to `CCC1(c2ccccc2)C(=O)NCNC1=O`, the parasite growth remaining, % of DMSO control (lower = more inhibition) in assay [1] was 102%. Also, the parasite growth, % of control (lower = inhibition) in [2] was found to be 107%. The growth, % of control in assay [3] stood at 91%. Besides, in [4], the cell viability, % of control (lower = more cytotoxic) is 15.1%. Besides, the viability (% of control) in assay [5] is 8.03%. Besides, the Potency result in assay [6] and in assay [7] was “inactive” each time. Further, the Potency in assay [8] was 9.35 µM (active); in assay [9] it was 11.8 µM (active); in assay [10], 18.7 µM (active); in [11], 14.8 µM (active). In addition, the call in [12] was inactive.
Turning to `CN1CCC(=C2c3ccccc3C=Cc3ccccc32)CC1`, in assay [1], the parasite growth remaining, % of DMSO control (lower = more inhibition) was 36%. In assay [3], the growth, % of control worked out at 12.5%. Also, in assay [4], the cell viability, % of control (lower = more cytotoxic) amounted to 106%. Also, the viability (% of control) in [5] stood at 35%. Further, the Potency result in assay [6] and in assay [7] was “inactive” in each case. Further, the Potency was 9.35 µM (active) in [8] and 16.6 µM (active) in [9]. The molecule was classed as inactive in assay [12].
On to `CCN1CCCC1CNC(=O)c1cc(S(=O)(=O)CC)c(N)cc1OC` (configuration not stated), for which, in assay [1], the parasite growth remaining, % of DMSO control (lower = more inhibition) amounted to 99.9%. The parasite growth, % of control (lower = inhibition) in assay [2] was determined as 50.9%. Also, the growth, % of control in assay [3] was 101%. Also, the cell viability, % of control (lower = more cytotoxic) in [4] is 143%. In addition, the viability (% of control) in assay [5] came out at 55.1%. The Potency result in [6], in assay [7], in [8] and in assay [9] was “inactive” in each case. In addition, in [10], the Potency was 20.9 µM (active).
For the molecule `CC1(C)O[C@H]2CC(=O)OC[C@]23[C@H]2CC[C@@]4(C)[C@H](c5ccoc5)OC(=O)[C@H]5O[C@]54[C@]2(C)C(=O)C[C@@H]13`, the parasite growth remaining, % of DMSO control (lower = more inhibition) in assay [1] turned out to be 122%. Further, the growth, % of control in assay [3] came out at 107%. Besides, in [4], the cell viability, % of control (lower = more cytotoxic) was found to be 131%. Moreover, the viability (% of control) in assay [5] is 118%. Moreover, the Potency entry in [6], in assay [7], in assay [9], in assay [10], in assay [11] and in [13] was “inactive” in each case. Moreover, the call in assay [12] and in [14] was inactive.
For `COc1nc(C)nc(Cl)c1NC1=NCCN1`, the parasite growth remaining, % of DMSO control (lower = more inhibition) in assay [1] is 89.9%. Besides, the growth, % of control in assay [3] was 98.4%. In addition, in [4], the cell viability, % of control (lower = more cytotoxic) is 136%. Also, the viability (% of control) in assay [5] was 97.7%. Further, the Potency result in assay [6], in assay [7], in assay [8], in [9], in [10] and in assay [11] was “inactive” in each case. In assay [13], the Potency result was “inactive”. Also, the result in assay [12] was inactive.
For `CC1(CN2CCC(n3c(=O)[nH]c4ccccc43)CC2)OCc2ccccc2-n2cccc21` (configuration not stated), the parasite growth remaining, % of DMSO control (lower = more inhibition) in [1] was 9.37%. Also, the parasite growth, % of control (lower = inhibition) in [2] was 11%. This molecule came in with a growth, % of control in assay [3] of 7.33%. For the same molecule, the cell viability, % of control (lower = more cytotoxic) in assay [4] was 137%. Also, the viability (% of control) in assay [5] came to 102%. Besides, the Potency result in [6], in [7], in [13] and in assay [15] was “inactive” in each case. Further, the Potency was 16.6 µM (active) in assay [9], 14.8 µM (active) in assay [10] and 14.8 µM (active) in assay [11]. Further, in [12], the molecule was classed as inactive.
For `O=C(c1ccc(F)cc1)C1CCN(CCn2c(=O)[nH]c3ccccc3c2=O)CC1`, the parasite growth remaining, % of DMSO control (lower = more inhibition) in [1] amounted to 19.2%. Besides, in assay [2], the parasite growth, % of control (lower = inhibition) came out at 104%. The growth, % of control in assay [3] stood at 61.3%. Moreover, the cell viability, % of control (lower = more cytotoxic) in [4] was 216%. Besides, in [5], the viability (% of control) amounted to 112%. Also, the Potency entry in assay [6], in assay [7], in assay [8], in assay [11] and in assay [13] was “inactive” in each case. Besides, the call in [12] was inactive.
As for `CN1C2CCC1CC(OC(=O)C(CO)c1ccccc1)C2` (configuration not stated), in assay [4], the cell viability, % of control (lower = more cytotoxic) stood at 172%. Also, the viability (% of control) in assay [5] was 113%. Besides, the Potency result in [6] and in assay [7] was “inactive” throughout.
Take `NC(=O)NO`: the parasite growth remaining, % of DMSO control (lower = more inhibition) in assay [1] is 97.5%. Moreover, the parasite growth, % of control (lower = inhibition) in assay [2] was found to be 95.5%. For the same molecule, in assay [3], the growth, % of control was determined as 96.8%. In addition, in [4], the cell viability, % of control (lower = more cytotoxic) was found to be 4.63%. For the same molecule, the viability (% of control) in assay [5] was found to be 2.6%. Further, the Potency entry in [6], in [7], in assay [11] and in assay [13] was “inactive” each time. In addition, the results for the Potency in [8] and in [9] were 20.9 µM (active) and 5.9 µM (active), respectively. The outcome in [12] was inactive.
Consider `Nc1ccn([C@H]2CC[C@@H](CO)O2)c(=O)n1`, for which the parasite growth remaining, % of DMSO control (lower = more inhibition) in [1] amounted to 115%. In addition, in assay [2], the parasite growth, % of control (lower = inhibition) stood at 74.1%. Also, the growth, % of control in [3] was 176%. Besides, the cell viability, % of control (lower = more cytotoxic) in [4] was 251%. Also, the viability (% of control) in assay [5] came out at 102%. In addition, the Potency result in assay [6], in assay [7], in assay [8], in assay [9], in assay [10] and in assay [11] was “inactive” throughout. Moreover, the outcome in assay [14] was inactive.
